The list is not random: actives were taken first. Their share in the collection is about 6.7%.
FBA Mtb inh – Mtb FBA enzyme inhibitors, primary screen, biochemical, fluorescence, strain H37Rv; Fructose-bisphosphate aldolase (Mycobacterium tuberculosis (strain ATCC 25618 / H37Rv)), …; purified M. tuberculosis FBA, fluorescence read-out; inhibition, % at 1 µM; hit rate 2.3% among 360,000; AID 588726, 2011; in the data active = inhibition above about 27%;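 also: 0% = vehicle and 100% = reference inhibitor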
Autofluor counter – counter-screen for toxin protease inhibitors: compound fluorescence; compound autofluorescence counterscreen, microsphere flow cytometry; hits give high values; fluorescence intensity (no concentration beside the values); hit rate 3.1% among 360,000; in the data active = fluorescence intensity above about 16000; inconclusive = no clear call, values can overlap the other calls
Anthrax LF inh2 – Bacillus anthracis LF protease inhibitors, primary screen, biochemical, multiplex microsphere, MLPCN library | hit rate 0.12% among 360,000 | multiplex microsphere protease cleavage assay | Lethal factor (Bacillus anthracis), P15917 | inhibition, % at 10 µM | AID 588501, 2011; also: plate controls were buffer without enzyme for full effect and enzyme alone for no effect
Target sequence (P15917 whole entry, looked up): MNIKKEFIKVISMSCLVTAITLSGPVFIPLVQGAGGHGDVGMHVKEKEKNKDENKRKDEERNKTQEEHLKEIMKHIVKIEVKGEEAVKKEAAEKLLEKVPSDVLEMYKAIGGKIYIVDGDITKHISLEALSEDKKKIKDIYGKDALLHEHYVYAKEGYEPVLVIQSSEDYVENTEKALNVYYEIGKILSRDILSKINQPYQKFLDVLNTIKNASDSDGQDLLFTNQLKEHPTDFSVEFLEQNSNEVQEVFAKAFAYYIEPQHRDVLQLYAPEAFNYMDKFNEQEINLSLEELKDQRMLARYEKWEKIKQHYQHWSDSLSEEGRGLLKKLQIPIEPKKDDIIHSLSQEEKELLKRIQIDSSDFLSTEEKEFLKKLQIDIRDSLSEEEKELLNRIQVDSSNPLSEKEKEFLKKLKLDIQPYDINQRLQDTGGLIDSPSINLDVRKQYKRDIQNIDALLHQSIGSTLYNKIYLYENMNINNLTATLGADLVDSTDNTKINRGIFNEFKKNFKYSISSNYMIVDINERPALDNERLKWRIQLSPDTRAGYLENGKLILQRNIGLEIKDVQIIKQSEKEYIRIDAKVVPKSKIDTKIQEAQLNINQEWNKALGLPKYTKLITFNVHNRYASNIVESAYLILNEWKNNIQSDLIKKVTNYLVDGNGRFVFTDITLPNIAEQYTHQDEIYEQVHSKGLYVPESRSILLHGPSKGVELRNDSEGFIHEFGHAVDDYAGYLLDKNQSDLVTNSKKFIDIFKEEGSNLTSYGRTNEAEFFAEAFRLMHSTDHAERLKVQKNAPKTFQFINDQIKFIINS
BoNT F protease – BoNT/F light chain protease inhibitors, primary screen, biochemical, flow cytometry, MLPCN library | hit rate 0.22% among 360,000 | Multiplex microsphere protease cleavage assay | Botulinum neurotoxin type F light chain protease (Clostridium botulinum) | inhibition, % at 10 µM; in the data active = inhibition above about 35%, passing the limit was not always enough; inconclusive = no clear call, values can overlap the other calls; also: plate controls were buffer without enzyme for full effect and enzyme alone for no effect
BoNT A protease – BoNT/A light chain protease inhibitors, primary screen, biochemical, flow cytometry, MLPCN library; Botulinum neurotoxin type A light chain protease (Clostridium botulinum A str. ATCC 3502); multiplex microsphere protease substrate cleavage; inhibition, % at 10 µM; hit rate 0.17% among 360,000; also: plate controls were buffer without enzyme for full effect and enzyme alone for no effect
GDH-TPI inh – GDH-TPI coupling enzyme inhibitors, primary screen, artefact control for M. tuberculosis FBA inhibitor project, biochemical, absorbance, full deck. hit rate 1.2% among 360,000. AID 588335, 2011. GDH-TPI coupled enzyme counterscreen, NADH absorbance. inhibition, % at 4.8 µM; in the data active = inhibition above about 30%;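 also: 0% = DMSO wells and 100% = wells lacking the enzyme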
The depositor's hits bear a star; ? = inconclusive; . = no result given; + = active, no number. Rule as the data show it, unless noted: active = inhibition above about 30%; inconclusive = no clear call, values can overlap the other calls; inactive = below that.

SMILES	FBA Mtb inh	Autofluor counter	Anthrax LF inh2	BoNT F protease	BoNT A protease	GDH-TPI inh
COc1ccc(C2(CNC(=O)c3ccc(OC)c([N+](=O)[O-])c3)CCOCC2)cc1OC	1	21598*	0	4	?	16
COc1ccc2c(c1)NC(=O)CC(c1ccccc1)=N2	-2	23168*	-5	-2	-1	13
O=C(NCC1COc2ccccc2O1)c1cc(S(=O)(=O)N2CCOCC2)c(Cl)cc1Cl (stereo not drawn)	3	?	3	5	4	-3
CC1(C)Cc2nc(NCCCO)c(C#N)cc2CO1	112*	2765	-4	6	0	5
O=C(Nc1ccc(Br)cc1)C1CCN(C(=O)c2ccc(F)cc2)CC1	2	2076	-1	4	0	4
O=C(CSc1ccc(Cl)cc1)Nc1cccc(-c2nc3ncccc3o2)c1	1	5748	2	-48	-2	2
CC(C)(Cl)C1Cc2cc3ccc(=O)oc3cc2O1 (stereo not drawn)	167*	7253	1	-1	0	26
O=C(NNC(=O)c1ccccc1F)c1cccc(Cl)c1	-1	25813*	0	-6	-5	1
Cc1ccc(N2C(=O)CSC23C(=O)Nc2ccccc23)cc1 (stereo not drawn)	2	?	-6	-10	0	-1
CCOc1ccc(NC(=O)CSc2nnc(-c3ccccc3)n2N)cc1	-7	2768	0	0	0	-2
N#Cc1nc(-c2cccs2)oc1NCc1ccco1	+	9031	-4	-1	1	20
CCn1c2ccccc2c2cc(NC(=O)c3ccc([N+](=O)[O-])cc3)ccc21	-1	2392	2	3	1	9
CCOC(=O)c1ccc(NC(=S)N(CCCN2CCCC(C)C2)Cc2cccs2)cc1 (stereo not drawn)	25	4499	-3	2	0	2
COc1ccc(-c2cc(C(=O)O)c3ccccc3n2)c(OC)c1	7	4232	-1	7	0	12
Nc1nonc1NN=C1CCCCC1	1	3528	-14	?	?	-2
CC1=CC=CN2C1=NC(=O)CC2(C)C(=O)N(CC(=O)NC1CCCC1)c1cc(C)cc(C)c1 (stereo not drawn)	174*	4029	-2	3	0	7
CCCNC(=O)c1oc2ccc3c(c2c1C)C=CC(C)(C)O3	16	3061	14	12	1	4
Cc1ccccc1C(=O)NC1CCN(CC(=O)Nc2nccs2)CC1	-2	20345*	-1	0	?	-2
N#Cc1nc(COc2cccc(Cl)c2)oc1NCc1ccco1	2	5081	-7	-3	-1	-3
Cc1noc(C)c1S(=O)(=O)Nc1c(C)n(C)n(-c2ccccc2)c1=O	-9	2458	4	-9	0	8
O=c1cc(-c2ccccc2Cl)c2c([nH]1)CCC2	2	5713	-9	-9	-1	-7
CCCCOc1ccc(C(=O)N2CCCC2)cc1	-2	16482*	0	-1	?	6
CCOC(=O)/C=C1/N(C)c2ccccc2C1(C)C	2	4823	-2	4	0	27
Cc1cccn2c(=O)c3cc(C(=O)NC4CCCC4)c(=N)n(C4CCCC4)c3nc12	+	3549	7	11	8	2
CC(C)C1(C)N=C(c2ncccc2C(=O)O)NC1=O (stereo not drawn)	1	11147	1	-14	0	-2
SMILES	FBA Mtb inh	Autofluor counter	Anthrax LF inh2	BoNT F protease	BoNT A protease	GDH-TPI inh
O=C(O)CCCN1C(=O)/C(=C/c2ccc(-c3nc4ccccc4s3)o2)SC1=S	-3	2489	40*	1	30*	8
Cc1ccc2nc(C)c(C(=O)N/N=C/c3cccs3)n2c1	1	2133	-2	-5	0	37*
CCOC(=O)c1[nH]c2ccc(C)cc2c1NC(=O)CN1CCCCC1	21	2231	-1	-10	0	15
O=C(N/N=C/c1ccc(Cl)cc1Cl)c1cccc(F)c1	-1	22364*	-1	1	0	11
COc1ccc(NC(=O)c2ccc(S(=O)(=O)N(C)C)cc2)cc1	-2	3406	-4	2	0	4
COc1ccc(CNC(=O)c2onc(C)c2Cl)cc1	4	6200	-1	-5	0	-1
Cc1cc(Nc2ccc(N(C)C)cc2)n2ncnc2n1	1	3252	-11	-27	-9	14
CCOC(=O)c1sc(=S)n(-c2ccccc2)c1N	-3	2359	0	5	0	34*
CC1Oc2ccccc2C=C1/C=N\NC(=O)c1cccnc1 (stereo not drawn)	6	.	.	.	.	48*
CCOc1ccc2nc(SCC(=O)N3CCCc4ccccc43)sc2c1	-1	21324*	-6	2	?	8
COc1ccc2cc3cc(C(=O)NCCN4CCN(c5ccccc5F)CC4)oc3nc2c1	+	4441	0	7	1	34*
Cc1ccc(C)c(C(=O)COC(=O)CNS(=O)(=O)c2ccccc2)c1	1	4205	-2	-9	-5	-4
Cc1ccc(NC(=O)NC2CCCCC2)cc1Cl	0	21618*	1	4	5	12
CCOc1ccccc1/C=C\c1nc(O)c([N+](=O)[O-])c(=O)[nH]1	-1	3810	-3	-28	-2	37*
COc1ccc(-c2oc3cc(O)c(OC)c(O)c3c(=O)c2OC)cc1O	-3	4067	-5	-3	0	22
C=C(C)Cn1c(C2CC(=O)N(Cc3ccccc3)C2)nc2ccccc21 (stereo not drawn)	2	5104	-4	-4	0	-14
CCOc1ccc(Nc2nc3c(c(=O)[nH]2)CCC3)cc1	-2	16524*	0	4	0	-4
Cc1ccccc1C(=O)OCc1nnc(-c2ccc(Cl)cc2)o1	3	3263	-1	0	0	-3
Cc1cc(C(=O)CN2C(=O)c3ccccc3C2=O)c(C)n1Cc1cccs1	-1	24091*	-1	-3	-4	-9
Nc1ccc2nn(-c3ccccc3)nc2c1	25	3129	-5	-9	0	10
COc1ccc(N2CC(C(=O)NCc3ccccc3)CC2=O)cc1 (stereo not drawn)	1	2314	-1	3	0	0
